This note sets out measurements from PubChem BioAssay (Tox21).

Results filed as inconclusive are left out. Entries that show only a call come without a potency. A number with no mark means an inactive call. The source made the active and inactive calls. The call rests on the fitted dose curve; in most records, active means well fitted cell-killing curve with a large enough effect in the repeat runs; inconclusive means weak or mixed curves, or effect the other way; inactive means no such curve, though single readings can be large or run the other way.

A short description of this assay: qHTS assay to identify small molecule antagonists of the progesterone receptor (PR) signaling pathway - cell viability counter screen (AID 1346798). Further: nearly all actives have a fitted effect of over 50% in size. Particulars: PR-UAS-bla HEK293T viability, CellTiter-Glo luminescence, 16 h; series mostly up to 92.4 µM. From the text:
National Center for Advancing Translational Sciences [NCATS]
NIH Chemical Genomics Center [NCGC]
U.S. Environmental Protection Agency [EPA]
National Institutes of Environmental Health Sciences [NIEHS]
National Toxicology Program [NTP]
U.S. Food and Drug Administration [FDA]
Progesterone receptor (PR), a nuclear hormone receptor, plays an important role in development, metabolic homeostasis and reproduction. It is activated by the steroid hormone progesterone. Endocrine disrupting chemicals (EDCs) and their interactions with steroid hormone receptors like PR causes disruption of normal endocrine function. To identify the compounds that inhibit PR signaling, a PR-UAS-bla GripTite cell line i.e. PR-UAS-bla HEK293T (Invitrogen, Carlsbad, CA, USA) containing a beta-lactamase reporter gene under the control of an UAS response element was used to screen Tox21 10K compound library. The cytotoxicity of the Tox21 compound library against the PR-bla cell line was tested in parallel by measuring the cell viability using CellTiter-Glo assay in the same wells.
Tox21 Assay Protocol Summary:
PR-UAS-bla HEK293T cells were dispensed at 3,000 cells/4 uL of assay medium containing 2% charcoal stripped FBS per well into black wall/clear-bottom 1536-well plates using a Multidrop Combi (ThermoFisher Scientific, Waltham, MA) dispenser. After the assay plates were incubated at a 37C and 5% CO2 for 4 hr, 23 nL of compounds dissolved in DMSO, positive controls or DMSO only was transferred to the assay plate by a Pintool station (Kalypsys, San Diego, CA), followed by addition of 1 uL of R5020 in assay medium using a Flying Reagent Dispenser (FRD, Aurora Discovery, San Diego, CA). The plates were incubated at 37C and 5% CO2 for 16 hr. Then 1 uL of LiveBLAzer B/G FRET substrate was added using a Flying Reagent Dispenser, the plates were incubated at room temperature for 2 hours, and fluorescence intensity was measured by an Envision plate reader (PerkinElmer, Shelton, CT). For cell viability readout that measures cytotoxicity, 4 uL/well of CellTiter-Glo reagent was added into the assay plates using a FRD. After 30 min incubation at room temperature, the luminescence intensity in the plates was measured using a ViewLux (PerkinElmer) plate reader.
For `CC(=O)CN(CC(C)=O)N=O`, the Potency result was “inactive”.

`CCOc1cc(OP(=S)(OC)OC)nc(CC)n1`: the Potency entry was “inactive”. The same measure, in the same setting: to `COP(=O)(OC)O/C(C)=C/C(=O)N(C)C` belongs “inactive”; to `C=CC=O`, “inactive”; to `NNC(N)=O`, “inactive”. Same read-out and setting: with `CC(O)CCl` (stereo not given) the entry was “inactive”; with `OP(O)c1ccccc1`, “inactive”; with `ClC1=C(Cl)C2(Cl)C(CBr)CC1(Cl)C2(Cl)Cl` (stereo not given), “inactive”. Same read-out and setting: with `C=C1C[C@@H]2[C@H](CC[C@]3(C)C(=O)CC[C@@H]23)[C@@]2(C)C=CC(=O)C=C12` the entry was “inactive”; with `COc1ccc(C=O)cc1O`, “inactive”; with `CCCOC(=O)Cc1ccc(OCC(=O)N(CC)CC)c(OC)c1`, “inactive”. Regarding `CC[C@H](N)c1ccccc1`, the Potency entry is “inactive”. `N[C@@H]1C[C@H]1c1ccccc1`: the Potency result is “inactive”. Same read-out and setting: with `CN(C)C(=O)Oc1cc(OC(=O)N(C)C)cc(C(O)CNC(C)(C)C)c1` (stereo not given) the entry was “inactive”. The same measure, in the same setting: to `CCCCCCCCBr` belongs “inactive”; to `C=CCC1(C(C)CC)C(=O)NC(=O)NC1=O` (stereo not given), “inactive”. Still for that read-out and setting: with `CCN(CC)C1CCCCC1` the entry was “inactive”; with `COC[C@@H](NC(C)=O)C(=O)NCc1ccccc1`, “inactive”. `CCC(C)C(C)(COC(N)=O)COC(N)=O` (stereo not given): the Potency result is “inactive”. On the same count and under the same terms, to `COc1ccccc1OC` belongs “inactive”. Still for that read-out and setting: to `C=C(Cl)CSC(=S)N(CC)CC` belongs “inactive”; to `CNC(=O)NC(O)C(Cl)(Cl)Cl` (stereo not given), “inactive”.

For the compound `O=c1[nH]c2ccccc2o1`, the Potency entry is “inactive”. With `C[C@@H](N)[C@@H](O)c1ccccc1`, the Potency entry was “inactive”. Still for that read-out and setting: with `C(COCC1CO1)OCC1CO1` (stereo not given) the entry was “inactive”; with `C[N+]1(C)CCCCC1`, “inactive”.

Regarding `O=C(Cl)C(Cl)(Cl)Cl`, the Potency entry is “inactive”. The same measure, in the same setting: to `CC(C)(C)C(=O)Cl` belongs “inactive”; to `O=P(O)(O)c1ccccc1`, “inactive”. Same read-out and setting: to `N#CN=C1SCCN1Cc1ccc(Cl)nc1` belongs “inactive”; to `NCC1(CC(=O)O)CCCCC1`, “inactive”; to `O=C/C=C/c1ccco1`, “inactive”. For `Cc1ccc2c(c1)C1CN(C)CCC1N2` (stereo not given), the activity change, negative = cytotoxicity is -15.8% [at 18.9 µM]. On to `CCCCS(=O)(=O)Cl`, for which the Potency result is “inactive”.

On to `CCOC(=O)C(Cl)Cc1cc(-n2nc(C)n(C(F)F)c2=O)c(F)cc1Cl` (stereo not given), for which the Potency result was “inactive”.

On to `CCNc1nc(Cl)nc(NC(C)(C)C)n1`, for which the Potency entry is “inactive”. Take `Cl/C=C/CCl`: the Potency result is “inactive”.

As for `CS(=O)(=O)c1ccc(C(=O)C2C(=O)CCCC2=O)c(Cl)c1COCC(F)(F)F`, the Potency result was “inactive”. On the same count and under the same terms, to `COc1cccc(C=O)c1` belongs “inactive”. As for `BrCC1CO1` (stereo not given), the Potency result is “inactive”.
